FLuc inh – Photinus pyralis luciferase inhibition; P08659; purified P. pyralis luciferase, luminescence, biochemical; Potency, µM (highest dose often 115 µM), usual class: inhibitors; 76,000 compounds, 2.5% hits; note: nearly all actives have a fitted effect of over 65% in size
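Purified P. pyralis luciferase (10nM final) in 50mM Tris acetate pH 7.5, 10mM Mg acetate, 0.01% Tween-20, 0.05% BSA with 10uM D-luciferin and 10uM ATP. Compounds titrated qHTS. Luminescence imaged on CCD.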
NIH3T3 tox – NIH 3T3 cell cytotoxicity; NIH 3T3 viability, CellTiter-Glo ATP luminescence, 48-72 h; Potency, µM (doses to about 96.7 µM), usual class: inhibitors; 94,000 compounds, 4.3% hits; note: nearly all actives have a fitted effect of over 55% in size
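ATP-dependent luminescence (CellTiter-Glo) served as the viability signal for NIH 3T3 cells treated with compound for 48 or 72 hr at 37 °C.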
NPR1 antag – human Npr1 receptor antagonism | 76,000 compounds, 1.6% hits | Potency, µM (doses to about 46.3 µM), most hits filed as inhibitors | HEK293 hNpr1 GloSensor cGMP, ANP-stimulated luminescence; calls by dose curve; note: nearly all actives have a fitted effect of over 60% in size
Target sequence (P16066 whole entry, looked up): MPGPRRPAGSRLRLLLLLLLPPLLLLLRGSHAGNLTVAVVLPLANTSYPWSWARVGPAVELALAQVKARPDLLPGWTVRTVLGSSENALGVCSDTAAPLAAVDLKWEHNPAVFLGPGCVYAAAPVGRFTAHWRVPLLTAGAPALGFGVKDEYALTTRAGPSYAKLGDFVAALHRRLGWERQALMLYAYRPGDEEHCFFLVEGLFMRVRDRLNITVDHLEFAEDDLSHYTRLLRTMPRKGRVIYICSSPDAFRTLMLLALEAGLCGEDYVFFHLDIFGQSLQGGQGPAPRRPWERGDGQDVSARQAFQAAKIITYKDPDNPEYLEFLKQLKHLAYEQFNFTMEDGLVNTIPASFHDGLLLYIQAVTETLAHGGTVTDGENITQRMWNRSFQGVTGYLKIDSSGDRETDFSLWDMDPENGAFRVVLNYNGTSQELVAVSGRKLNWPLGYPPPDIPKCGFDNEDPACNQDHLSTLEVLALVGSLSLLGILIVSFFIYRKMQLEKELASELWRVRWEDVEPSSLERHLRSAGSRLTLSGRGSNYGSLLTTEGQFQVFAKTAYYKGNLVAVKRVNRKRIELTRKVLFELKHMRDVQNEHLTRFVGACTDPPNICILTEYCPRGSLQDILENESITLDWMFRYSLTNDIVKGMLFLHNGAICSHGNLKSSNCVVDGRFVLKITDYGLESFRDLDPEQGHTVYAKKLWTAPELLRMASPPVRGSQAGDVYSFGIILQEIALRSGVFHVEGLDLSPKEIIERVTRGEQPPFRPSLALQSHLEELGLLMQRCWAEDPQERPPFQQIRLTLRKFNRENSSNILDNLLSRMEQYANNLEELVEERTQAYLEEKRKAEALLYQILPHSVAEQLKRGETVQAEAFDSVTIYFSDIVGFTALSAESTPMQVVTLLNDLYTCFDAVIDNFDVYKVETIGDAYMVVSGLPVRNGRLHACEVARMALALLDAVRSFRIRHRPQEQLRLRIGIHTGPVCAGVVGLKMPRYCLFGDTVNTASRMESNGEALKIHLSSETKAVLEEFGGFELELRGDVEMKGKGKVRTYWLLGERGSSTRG
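HEK293 cells stably expressing human Npr1 and cGMP GloSensor pGS-40F, loaded 2 h with 2% GloSensor reagent, given compound 30 min at room temperature. Luminescence read before and 20 min after 0.1 nM hNppA.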
SNCA viab count – cell viability loss counter-screen. HEK-293-SNCA-luc viability, GF-AFC fluorescence, 24 h. Potency, µM (titrated, usually from 57.1 µM), actives largely listed as cytotoxic. 150,000 compounds, 0.12% hits; note: nearly all actives have a fitted effect of over 30% in size
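HEK-293-SNCA-luc cells (1500/well) plated 24 h, then exposed 24 h to a dilution series; GF-AFC added 30 min at 37C, fluorescence 405/540 nm; normalised to medium-only and DMSO wells, Hill fit.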
HEK293 tox – cytotoxic compounds in HEK 293 cells; HEK 293 viability, ATP luminescence (CellTiter-Glo), 48-72 h; Potency, µM (series often up to 115 µM), actives largely listed as inhibitors; 94,000 compounds, 6.6% hits; AID 1345083; note: nearly all actives have a fitted effect of over 60% in size
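HEK 293 cells seeded at 250 cells/well were exposed to compound for 48 or 72 hr at 37 degree Celsius. Viability taken as ATP content by CellTiter-Glo luminescence.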
SNCA expr inhib – SNCA gene expression inhibition; Potency, µM (series often up to 57.2 µM), hits mostly inhibitors; AID 1671194; HEK-293 SNCA-luciferase knock-in, luminescence, 24 h; 140,000 compounds, 0.17% hits; note: nearly all actives have a fitted effect of over 45% in size
Of the large screens only hits and unclear results are named; the others gave an inactive call; ! = not confirmed by another sample. Most compounds without a hit are left out; they make up all but 7.4% or so of the library. Unless noted, calls come from the whole dose curve; as a rule, active = well fitted curve in the direction sought with a large enough effect; inconclusive = small, poorly fitted or top-dose-only effect, or another doubt; inactive = no such curve, though single readings can be large; an effect the other way counts as inactive or inconclusive.

Cc1ccc(-c2cn3c(n2)CO[C@@H](CNC(=O)c2ccccc2)C3)cc1	FLuc inh inconclusive, HEK293 tox inconclusive
COc1cccc(CN2CCC3(CC2)NCCc2c3[nH]c3ccc(OC)cc23)c1	NIH3T3 tox inconclusive, HEK293 tox inconclusive, SNCA expr inhib inconclusive
CN(Cc1cccc(N2CCN(C(=O)OC(C)(C)C)CC2)c1F)[S+](C)(=O)[O-]	NIH3T3 tox inconclusive, HEK293 tox 79.4µM (no result: FLuc inh, NPR1 antag, SNCA viab count, SNCA expr inhib)
CC(C)(C)c1cc(C[C@@H]2C[C@H](NCc3ccccn3)C2(C)C)no1	NIH3T3 tox 50.1µM, NPR1 antag inconclusive, HEK293 tox 50.1µM
O=C([C@@H]1C[C@@H](O)[C@H](O)[C@@H]2NC(=S)N(c3ccc(F)cc3)[C@@H]21)N1CCCCC1	FLuc inh inconclusive
COc1ccc(NC(=O)c2nc3sccn3c2-c2cccc(C(F)(F)F)c2)cc1	NIH3T3 tox inconclusive, SNCA viab count 22µM, HEK293 tox inconclusive (no result: FLuc inh, NPR1 antag)
Cc1nn(-c2ccccc2)c2c1C(C1CC1)N(C1CCN(C(=O)NC(C)C)C1)C2=O (stereo not given)	none (no result: FLuc inh, NPR1 antag, SNCA viab count, SNCA expr inhib)
CSc1cccc(NC(=O)c2ccc3c(c2)N(C)C2CCCCCN2C3=O)c1 (stereo not given)	FLuc inh inconclusive, NIH3T3 tox 32µM, HEK293 tox 18µM
Cc1cc(=O)n(CC(=O)Nc2ccc(F)cc2F)c(-c2ccc(F)cc2)n1	HEK293 tox inconclusive
COc1ccc(N(Cc2ccccc2)C(=O)c2nc(S(C)(=O)=O)ncc2Cl)cc1	SNCA viab count 6.3µM, SNCA expr inhib inconclusive (no result: FLuc inh, NIH3T3 tox, NPR1 antag, HEK293 tox)
O=C(NCCc1ccccn1)C1c2ccccc2C(=O)N(C2CCCCC2)C12CCCCC2 (stereo not given)	NIH3T3 tox inconclusive, HEK293 tox 45µM
Cc1ccc(CNC(=O)CC2CCCN(c3cnn(CC4CC4)c(=O)c3)C2)cc1C (stereo not given)	NIH3T3 tox inconclusive
Cn1nc(-c2ccncc2)cc1NC(=O)c1cccc(Cl)c1	NIH3T3 tox inconclusive, HEK293 tox inconclusive (no result: FLuc inh, NPR1 antag)
Cc1ccc(-c2cc3c(=O)n(CCNC(=O)c4ccc(Cl)cc4)ccn3n2)c(C)c1	NIH3T3 tox inconclusive, HEK293 tox 40µM
O=C(Nc1nc2c(s1)CCC2)C1CC(=O)N(c2n[nH]c3cc(Br)ccc23)C1 (stereo not given)	NIH3T3 tox 18µM, SNCA viab count inconclusive, HEK293 tox inconclusive
c1cncc(Nc2cc3c(cn2)CN(CC2CCOCC2)CCN3)c1	FLuc inh inconclusive, NIH3T3 tox inconclusive
CN1CCC2(C1)CN(CC1CCOCC1)c1ccc(C(=O)Nc3ccccc3)cc12 (stereo not given)	FLuc inh 50.1µM, NIH3T3 tox inconclusive, HEK293 tox 100µM, SNCA expr inhib inconclusive
C=CCO[C@@H]1CCN2C(=O)c3cc(-c4cccc(C(F)(F)F)c4)ccc3NC(=O)[C@H]12	NIH3T3 tox inconclusive, HEK293 tox 71µM
Clc1cccc(-c2cnc([C@@H]3COCCN3Cc3ccccc3)[nH]2)c1	NIH3T3 tox 79µM, NPR1 antag inconclusive, HEK293 tox 100µM
COc1ccc(C(=O)NC2CCN(c3cc(-c4ccc(Cl)cc4)[nH]n3)CC2)cc1	SNCA expr inhib inconclusive
N#Cc1cccnc1-c1ccc(C(=O)N2CCC(NC(=O)c3ccncc3)CC2)cc1	none (no result: FLuc inh, NPR1 antag)
CC(=O)NC1(C)CCN(Cc2cccc(Nc3ccccc3)c2)C1 (stereo not given)	NIH3T3 tox inconclusive, HEK293 tox inconclusive
O=C(NCC1CCCO1)c1ccc(-c2ccc(N3CCSCC3)nc2)cc1 (stereo not given)	FLuc inh inconclusive, HEK293 tox inconclusive
Cn1ccc2c(C(=O)NCCc3cnc[nH]3)nc(-c3cccnc3)cc21	NIH3T3 tox 45µM
CC(=O)Nc1cccc(C(=O)NCc2nnc3ccc(-c4ccc(Cl)cc4)nn23)c1	HEK293 tox inconclusive
COc1ccc2[nH]c3c(c2c1)CCN(C)C31CCN(C(=O)c2cccn2C)CC1	HEK293 tox inconclusive
O=C(NCc1ccc(F)cc1)C1CCN(Cc2ccccc2-c2ccccc2F)CC1	NIH3T3 tox 32µM, HEK293 tox 32µM (no result: FLuc inh, NPR1 antag, SNCA viab count, SNCA expr inhib)
O=C(NC1CC(=O)N(Cc2ccccc2C(F)(F)F)C1)c1ccsc1 (stereo not given)	none
O=C1CCN(S(=O)(=O)c2cccs2)CCCC(c2nc(-c3ccccc3)no2)CCN1 (stereo not given)	none
O=C1NC2(CCN([S+](=O)([O-])c3ccccc3)C2)Oc2ccccc21 (stereo not given)	NIH3T3 tox inconclusive, HEK293 tox inconclusive
CCc1ccccc1CN1CCCC12Cc1ccccc1CNC2=O (stereo not given)	NIH3T3 tox inconclusive, HEK293 tox 79.4µM (no result: FLuc inh, NPR1 antag)
COc1ccc(CNC(=O)C2CCN(C(=O)c3ncn4c3COC(c3ccccc3)C4)CC2)cc1 (stereo not given)	FLuc inh 16µM
CCOC(=O)C1C(=O)NCC12CCN(C(=O)c1ccc(C(C)(C)C)cc1)CC2 (stereo not given)	HEK293 tox inconclusive (no result: FLuc inh, NPR1 antag, SNCA viab count, SNCA expr inhib)
COC(=O)C1C(O)CCC2CN3CCc4c([nH]c5ccccc45)C3CC21 (stereo not given)	none (no result: FLuc inh, NIH3T3 tox, NPR1 antag, HEK293 tox, SNCA expr inhib)
COc1ccc(CNC(=O)c2nc(-c3ccccc3OC)cc3c2ccn3C)cc1OC	HEK293 tox inconclusive
COCCOC(=O)C1=C(C)N=C2SC=C(CC(=O)N3CCCCC3C)N2C1c1ccccc1 (stereo not given)	HEK293 tox 35.5µM
CNC(=O)c1ccc(CC2CCN(C(C)=O)CC2)cc1	none
O=C(NCc1ccc(Cl)cc1)c1nc2sccn2c1-c1ccc(C(F)(F)F)cc1	NIH3T3 tox inconclusive, HEK293 tox inconclusive (no result: FLuc inh, NPR1 antag)
O=C(O)C[C@@H]1CCN(C(=O)C2CC2)C[C@@H]1CCN1CCN(c2ccccn2)CC1	none
Cc1nn(-c2ccccc2)c2c1C(C1CC1)N(C1CCN(C(=O)c3cccc(Cl)c3)C1)C2=O (stereo not given)	NIH3T3 tox inconclusive, HEK293 tox 25.1µM (no result: FLuc inh, NPR1 antag, SNCA viab count, SNCA expr inhib)
Cn1nccc1C(=O)N1CCC(Oc2ccc(-c3noc(-c4ccccc4)n3)cc2)C1 (stereo not given)	NIH3T3 tox inconclusive, HEK293 tox 22µM (no result: FLuc inh, NPR1 antag)
Cc1ccccc1-c1[nH]nc2ncc(-c3ccccc3F)nc12	NIH3T3 tox inconclusive, HEK293 tox 50.1µM
COc1ccc(-c2cc(C[C@H]3CNCC[C@H]3CC(=O)N3CCN(c4ccccc4)CC3)no2)cc1	NIH3T3 tox 25µM, HEK293 tox 40µM
Cc1ccc(NC(=O)Cn2nc3n(c2=O)CCCCC3)c(C)c1	none
COc1ccc2[nH]c3c(c2c1)CCNC31CCN(C(=O)c2cccs2)CC1	NIH3T3 tox inconclusive, HEK293 tox 8.9µM
O=C(NCc1ccc(F)cc1)c1ccnc(-c2nnc3ccc(Nc4ccccc4)nn23)c1	NIH3T3 tox 25µM, SNCA viab count inconclusive, HEK293 tox inconclusive, SNCA expr inhib inconclusive
